In the supplement of paper PMC11732987, “Enantioselective OTUD7B fragment discovery through chemoproteomics screening and high-throughput optimisation” (Communications Chemistry, 2025):

Experiments:
Experiment in all cases: log2 ratio of Biotin-Ahx-Ub-VS probe labelling (fragment/DMSO); higher = less target engagement (more negative = stronger competition), active = hit call of the paper (q ≤ 0.05, log2 ratio ≤ -1)
Conditions in all cases: compound concentration: 200 uM; treatment time: 3 h
[1] = target: T1, OTUD6B (UniProt Q8N6M0)
T1 sequence (whole entry): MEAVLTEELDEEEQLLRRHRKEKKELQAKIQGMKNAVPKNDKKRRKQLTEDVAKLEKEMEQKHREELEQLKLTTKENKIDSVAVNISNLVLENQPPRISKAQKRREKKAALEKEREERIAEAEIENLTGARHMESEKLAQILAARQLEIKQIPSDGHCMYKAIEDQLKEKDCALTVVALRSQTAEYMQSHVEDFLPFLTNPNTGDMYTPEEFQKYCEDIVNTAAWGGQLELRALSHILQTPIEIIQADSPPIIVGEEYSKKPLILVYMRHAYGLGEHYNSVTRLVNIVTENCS
How it was run: (§1)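 HEK293T lysate (495 µg per sample, in Tris/CHAPS/IGEPAL buffer with protease inhibitors) was exposed in triplicate for 3 h to fragment at 200 µM or to vehicle, then to Biotin-Ahx-Ub-VS at 0.5 µM final for 1 h. Labelled DUBs were enriched on NeutrAvidin, digested with LysC and trypsin, and analysed by diaPASEF LC-MS/MS. Spectronaut label-free quantities were normalised to the global median, and values are average log2 ratios of fragment over vehicle from an unpaired t-test. Only proteins with ≥2 unique peptides were used.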

[2] = target: T2, OTUD7B (UniProt Q6GQQ9)
T2 sequence (whole entry): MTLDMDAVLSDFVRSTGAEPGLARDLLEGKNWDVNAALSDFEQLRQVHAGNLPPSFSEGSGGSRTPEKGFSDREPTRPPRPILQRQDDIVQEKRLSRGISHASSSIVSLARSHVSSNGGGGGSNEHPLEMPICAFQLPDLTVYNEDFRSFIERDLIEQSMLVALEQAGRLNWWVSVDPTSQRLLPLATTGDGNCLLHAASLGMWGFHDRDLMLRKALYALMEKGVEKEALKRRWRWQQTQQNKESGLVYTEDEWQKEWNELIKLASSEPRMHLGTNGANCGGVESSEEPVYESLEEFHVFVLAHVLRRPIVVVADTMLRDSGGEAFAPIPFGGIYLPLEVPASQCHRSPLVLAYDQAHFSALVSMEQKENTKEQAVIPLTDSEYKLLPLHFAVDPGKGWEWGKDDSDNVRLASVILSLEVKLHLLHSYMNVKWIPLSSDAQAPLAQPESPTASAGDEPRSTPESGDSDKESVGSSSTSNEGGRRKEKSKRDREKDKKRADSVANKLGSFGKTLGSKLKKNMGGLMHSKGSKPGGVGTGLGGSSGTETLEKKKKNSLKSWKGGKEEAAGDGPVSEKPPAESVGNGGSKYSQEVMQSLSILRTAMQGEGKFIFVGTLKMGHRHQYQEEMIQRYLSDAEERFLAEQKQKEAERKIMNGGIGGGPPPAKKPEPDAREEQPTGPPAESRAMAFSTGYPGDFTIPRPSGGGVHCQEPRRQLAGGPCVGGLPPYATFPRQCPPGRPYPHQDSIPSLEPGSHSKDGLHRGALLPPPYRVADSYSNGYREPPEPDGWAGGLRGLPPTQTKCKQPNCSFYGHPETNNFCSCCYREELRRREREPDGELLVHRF
How it was run: as §1

[3] = target: PRPF8 (UniProt Q6P2Q9)
How it was run: as §1

[4] = target: T3, PSMD7 (UniProt P51665)
T3 sequence (whole entry): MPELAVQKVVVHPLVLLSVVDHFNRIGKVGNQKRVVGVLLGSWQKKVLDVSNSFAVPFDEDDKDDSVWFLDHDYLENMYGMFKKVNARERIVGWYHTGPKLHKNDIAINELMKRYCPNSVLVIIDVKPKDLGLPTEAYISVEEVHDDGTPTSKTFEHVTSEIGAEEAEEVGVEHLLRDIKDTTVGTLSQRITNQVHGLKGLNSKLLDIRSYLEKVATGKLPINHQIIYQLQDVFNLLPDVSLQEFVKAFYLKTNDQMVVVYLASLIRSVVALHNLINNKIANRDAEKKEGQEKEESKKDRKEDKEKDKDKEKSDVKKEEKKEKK
How it was run: as §1

[5] = target: UCHL1 (UniProt P09936)
How it was run: as §1

[6] = target: T4, UCHL3 (UniProt P15374)
T4 sequence (whole entry): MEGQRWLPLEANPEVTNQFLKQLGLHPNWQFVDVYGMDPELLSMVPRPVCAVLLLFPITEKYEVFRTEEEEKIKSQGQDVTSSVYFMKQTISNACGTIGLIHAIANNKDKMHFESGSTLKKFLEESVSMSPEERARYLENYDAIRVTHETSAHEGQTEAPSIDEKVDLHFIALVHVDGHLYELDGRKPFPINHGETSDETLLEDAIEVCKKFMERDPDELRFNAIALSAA
How it was run: as §1

[7] = target: T5, UCHL5 (UniProt Q9Y5K5)
T5 sequence (whole entry): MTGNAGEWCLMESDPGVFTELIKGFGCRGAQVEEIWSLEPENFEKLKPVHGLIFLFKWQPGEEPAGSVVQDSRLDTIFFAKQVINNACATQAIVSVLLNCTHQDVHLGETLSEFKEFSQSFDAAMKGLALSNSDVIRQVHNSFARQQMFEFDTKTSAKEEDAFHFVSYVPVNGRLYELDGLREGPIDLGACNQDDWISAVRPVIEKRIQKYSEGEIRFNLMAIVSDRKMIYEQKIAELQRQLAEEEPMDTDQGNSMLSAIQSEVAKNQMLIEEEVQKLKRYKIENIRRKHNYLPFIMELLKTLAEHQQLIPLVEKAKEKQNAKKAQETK
How it was run: as §1

[8] = target: USP10 (UniProt Q14694)
How it was run: as §1

[9] = target: T6, USP15 (UniProt Q9Y4E8)
T6 sequence (whole entry): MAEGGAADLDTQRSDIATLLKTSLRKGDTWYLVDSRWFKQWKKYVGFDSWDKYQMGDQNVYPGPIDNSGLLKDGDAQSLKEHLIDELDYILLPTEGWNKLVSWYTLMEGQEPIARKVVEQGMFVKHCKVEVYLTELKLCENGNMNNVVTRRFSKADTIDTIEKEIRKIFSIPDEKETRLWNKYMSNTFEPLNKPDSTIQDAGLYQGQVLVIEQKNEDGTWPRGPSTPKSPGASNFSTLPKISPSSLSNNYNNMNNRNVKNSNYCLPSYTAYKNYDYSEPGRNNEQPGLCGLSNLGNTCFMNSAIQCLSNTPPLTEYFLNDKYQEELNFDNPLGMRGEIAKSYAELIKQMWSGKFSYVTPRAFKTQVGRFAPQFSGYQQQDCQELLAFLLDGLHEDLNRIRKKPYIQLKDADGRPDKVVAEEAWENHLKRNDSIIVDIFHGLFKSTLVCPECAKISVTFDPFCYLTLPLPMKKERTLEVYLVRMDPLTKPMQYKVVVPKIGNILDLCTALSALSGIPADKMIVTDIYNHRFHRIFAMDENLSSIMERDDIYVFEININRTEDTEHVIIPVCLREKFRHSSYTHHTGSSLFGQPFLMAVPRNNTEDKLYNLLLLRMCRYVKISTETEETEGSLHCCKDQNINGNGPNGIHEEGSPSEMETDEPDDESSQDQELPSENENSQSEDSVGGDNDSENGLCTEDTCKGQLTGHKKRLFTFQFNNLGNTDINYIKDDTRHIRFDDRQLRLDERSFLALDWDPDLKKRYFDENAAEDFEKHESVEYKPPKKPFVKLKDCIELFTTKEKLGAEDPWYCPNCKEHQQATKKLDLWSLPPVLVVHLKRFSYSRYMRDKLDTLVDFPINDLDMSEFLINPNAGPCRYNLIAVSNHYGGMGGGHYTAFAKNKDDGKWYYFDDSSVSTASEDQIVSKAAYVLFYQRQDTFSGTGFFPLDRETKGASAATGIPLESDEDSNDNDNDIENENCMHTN
How it was run: as §1

[10] = target: USP16 (UniProt Q9Y5T5)
How it was run: as §1

Measured: log2 ratio of Biotin-Ahx-Ub-VS probe labelling

Sequence of USP16 (Q9Y5T5 whole entry, looked up): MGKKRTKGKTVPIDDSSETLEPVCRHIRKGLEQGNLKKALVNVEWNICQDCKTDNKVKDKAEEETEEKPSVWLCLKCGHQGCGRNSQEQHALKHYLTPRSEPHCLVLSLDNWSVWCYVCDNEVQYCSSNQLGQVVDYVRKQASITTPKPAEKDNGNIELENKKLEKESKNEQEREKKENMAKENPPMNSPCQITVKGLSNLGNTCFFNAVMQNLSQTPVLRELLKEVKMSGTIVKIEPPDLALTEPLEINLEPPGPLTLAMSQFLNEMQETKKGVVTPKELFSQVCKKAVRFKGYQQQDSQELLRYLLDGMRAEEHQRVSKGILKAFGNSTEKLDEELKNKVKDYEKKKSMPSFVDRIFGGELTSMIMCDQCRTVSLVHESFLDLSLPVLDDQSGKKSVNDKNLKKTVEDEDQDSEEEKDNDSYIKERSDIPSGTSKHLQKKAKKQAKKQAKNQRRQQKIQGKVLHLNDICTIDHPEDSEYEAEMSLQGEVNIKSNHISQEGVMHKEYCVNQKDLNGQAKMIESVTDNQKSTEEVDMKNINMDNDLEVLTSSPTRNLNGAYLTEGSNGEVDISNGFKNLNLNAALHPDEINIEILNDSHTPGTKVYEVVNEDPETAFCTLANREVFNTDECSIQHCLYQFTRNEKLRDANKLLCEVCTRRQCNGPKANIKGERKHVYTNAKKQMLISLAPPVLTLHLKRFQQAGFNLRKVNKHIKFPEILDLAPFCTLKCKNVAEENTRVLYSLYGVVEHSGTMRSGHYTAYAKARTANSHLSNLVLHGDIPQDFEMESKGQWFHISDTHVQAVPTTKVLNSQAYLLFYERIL
Sequence of USP10 (Q14694 whole entry): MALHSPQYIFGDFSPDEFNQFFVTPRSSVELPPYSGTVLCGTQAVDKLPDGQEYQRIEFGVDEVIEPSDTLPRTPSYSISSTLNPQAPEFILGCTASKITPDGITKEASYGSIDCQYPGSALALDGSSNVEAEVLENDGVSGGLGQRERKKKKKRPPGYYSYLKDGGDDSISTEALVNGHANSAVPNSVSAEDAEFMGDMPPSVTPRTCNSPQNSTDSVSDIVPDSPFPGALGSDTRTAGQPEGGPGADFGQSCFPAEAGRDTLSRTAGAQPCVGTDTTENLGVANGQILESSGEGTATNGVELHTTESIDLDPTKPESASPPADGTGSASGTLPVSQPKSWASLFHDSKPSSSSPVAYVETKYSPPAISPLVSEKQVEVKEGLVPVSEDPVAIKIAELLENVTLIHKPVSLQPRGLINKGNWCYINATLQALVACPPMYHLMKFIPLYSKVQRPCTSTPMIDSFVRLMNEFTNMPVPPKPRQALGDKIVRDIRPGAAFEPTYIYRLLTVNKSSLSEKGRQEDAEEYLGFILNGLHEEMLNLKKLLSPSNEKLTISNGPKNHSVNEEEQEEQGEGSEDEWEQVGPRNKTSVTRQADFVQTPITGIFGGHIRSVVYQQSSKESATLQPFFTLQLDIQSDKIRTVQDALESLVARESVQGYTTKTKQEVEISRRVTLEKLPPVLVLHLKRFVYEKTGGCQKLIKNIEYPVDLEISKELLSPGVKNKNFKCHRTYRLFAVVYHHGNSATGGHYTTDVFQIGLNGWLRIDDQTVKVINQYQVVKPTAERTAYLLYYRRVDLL
Sequence of UCHL1 (P09936 whole entry, looked up): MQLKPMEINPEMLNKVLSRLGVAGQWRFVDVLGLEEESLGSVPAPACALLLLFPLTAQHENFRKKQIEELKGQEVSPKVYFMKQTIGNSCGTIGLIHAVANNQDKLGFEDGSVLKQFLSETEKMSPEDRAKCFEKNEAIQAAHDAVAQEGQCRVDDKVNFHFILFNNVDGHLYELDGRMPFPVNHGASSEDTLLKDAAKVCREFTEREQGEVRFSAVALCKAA

Cc1ccc(CC(CO)CNC(=O)CCl)cc1 (stereo not given)
active: [2] -1.12 | [5] -1.92
inactive: [1] -0.264 | [3] -0.059 | [4] -0.169 | [6] -0.121 | [7] -0.474 | [8] -0.0682 | [9] -0.199 | [10] 0.217
